In the library only some 7.6% were active in any assay of this set; here they are far more common.
RORg inh: inhibitors of mouse ROR gamma transcriptional activity; Drosophila S2 Gal4-RORgamma UAS-luciferase reporter, 20 h; Potency, µM (doses to about 53.6 µM), for the others: at the highest dose activity change, negative = inhibition, actives largely listed as inhibitors; 310,000 compounds, 5.4% hits; note: potency is the fitted concentration of half-maximal effect; % is set by controls: 0 for no effect and ±100 for the full control effect; nearly all actives have a fitted effect of over 60% in size
Target sequence (P51450 whole entry, looked up, the tested form may be a part): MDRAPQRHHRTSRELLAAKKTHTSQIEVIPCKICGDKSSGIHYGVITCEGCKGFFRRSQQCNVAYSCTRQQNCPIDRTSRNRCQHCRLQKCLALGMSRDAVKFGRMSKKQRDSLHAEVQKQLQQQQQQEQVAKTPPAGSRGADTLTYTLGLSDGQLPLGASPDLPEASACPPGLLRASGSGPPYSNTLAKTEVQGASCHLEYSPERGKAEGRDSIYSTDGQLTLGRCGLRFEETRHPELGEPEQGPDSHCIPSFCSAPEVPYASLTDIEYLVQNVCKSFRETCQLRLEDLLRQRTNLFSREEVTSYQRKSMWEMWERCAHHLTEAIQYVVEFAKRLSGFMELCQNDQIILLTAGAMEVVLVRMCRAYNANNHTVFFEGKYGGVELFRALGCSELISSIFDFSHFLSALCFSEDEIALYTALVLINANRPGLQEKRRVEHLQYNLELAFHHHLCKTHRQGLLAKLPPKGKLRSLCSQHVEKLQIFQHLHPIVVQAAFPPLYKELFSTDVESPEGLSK
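Luciferase reporter read in Schneider cells carrying Gal4-RORγ (mouse) and UAS-Photinus luciferase; cells given compound 1 h before 700 uM copper sulfate induction, then incubated 20 h at ambient temperature.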
p53 reactivation: re-activators of mutant p53; H1299 p53-A138V BP100-luciferase reporter, luminescence, 24 h; AID 504706; 320,000 compounds, 0.063% hits; Potency, µM (titrated, usually from 92.2 µM), for the others: at the highest dose activity change, positive = activation, most hits filed as activators; note: potency is the fitted concentration of half-maximal effect; % of control where 0% means no effect; nearly all actives have a fitted effect of over 45% in size
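H1299 (p53-null), stable ts p53-A138V + BP100-Luc; 1000 cells/well, Opti-MEM/10% FBS; cpd 4 pt, 1:5; 24 h, 37 deg C, 5% CO2; detection reagent 10 min RT; luminescence.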
BRCA1 expr up: activators of BRCA1 expression; Potency, µM (titrated, usually from 46.1 µM), inactives show at the highest dose activation, hits mostly activators; AID 624202; MCF7-BRCA1-FFLuc reporter, luminescence, 48 h; response scale: scaled: vehicle 0%, 10 µM genistein 100%; 380,000 compounds, 1.1% hits; note: potency is the fitted concentration of half-maximal effect; nearly all actives have a fitted effect of over 80% in size
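Activators of BRCA1 expression were detected as increased firefly luciferase luminescence in engineered MCF7 cells after 48 h compound incubation. Signals were scaled to genistein 10 microM as full activation.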
Giardia killer: kills Giardia lamblia | AID 540267 | activity change, % at 7.66 µM, hits read low | 340,000 compounds, 0.15% hits | Giardia lamblia trophozoite viability; in the data active = activity change below about -80%; inconclusive = between about -30% and that limit;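 note: parasites exposed to compound for two days anaerobically before the ATP read; % is set by controls: 0 for no effect and ±100 for the full control effect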
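Compounds were tested on trophozoites seeded at 100 cells/well and held 48 hrs at 37 deg C anaerobically. An ATP-based luminescent kit measured the remaining live cells.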
VP16 counter: Gal4-VP16 reporter inhibition counter-screen; Drosophila S2 Gal4-VP16 UAS-luciferase, luminescence, 20 h; Potency, µM (titrated, usually from 53.6 µM), inactives show at the top dose activity, negative = inhibition, hits mostly inhibitors; 310,000 compounds, 3.5% hits; AID 2546;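 note: Gal4-VP16 expression switched on by copper sulfate through the metallothionein promoter; potency is the fitted concentration of half-maximal effect; % is set by controls: 0 for no effect and ±100 for the full control effect; nearly all actives have a fitted effect of over 50% in size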
ELG1 DNA repair: blocks ELG1-dependent DNA repair in HEK293T cells; HEK293T ELG1-luciferase reporter, luminescence, 16 h; DNA damage induced by 5-fluorouridine; Potency, µM (doses to about 46.1 µM), without a hit: at the top dose activity change, negative = inhibition, most hits filed as inhibitors; 330,000 compounds, 2.3% hits; note: potency is the fitted concentration of half-maximal effect; % is set by controls: 0 for no effect and ±100 for the full control effect; nearly all actives have a fitted effect of over 55% in size
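Overnight (16 hr) co-exposure of 2,000 cells/well to 5-fluorouridine and compound at 37 °C preceded detection. Luciferase was quantified via ONE-Glo luminescence; loss of signal denotes inhibition.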
* marks the source's active call; other numbers are inactive results; ? = inconclusive; . = not tested or not shown; [ ] = another dose, or the depositor's remark. Unless noted, calls come from the whole dose curve; as a rule, active = well fitted curve in the direction sought with a large enough effect; inconclusive = small, poorly fitted or top-dose-only effect, or another doubt; inactive = no such curve, though single readings can be large; an effect the other way counts as inactive or inconclusive.

SMILES	RORg inh	p53 reactivation	BRCA1 expr up	Giardia killer	VP16 counter	ELG1 DNA repair
COc1cc(CN2CCC(Cc3ccccc3)CC2)cc(OC)c1OC	-32%	?	-15%	10	-2%	-25%
O=C(NCc1cccs1)c1cc(-c2cccc(Cl)c2)on1	0%	?	57%	10	1%	?
S=C1NC2=C(CCCC2=C2SCCS2)C(c2ccccc2)N1 (stereo not drawn)	7.1µM*	0%	-5%	36	?	?
COc1ccc(-c2oc3c4c2C(=O)OCCOC4CCC3)cc1 (stereo not drawn)	.	.	8%	.	.	.
O=C(CC1C(=O)NCCN1C/C=C/c1ccccc1)NCCc1ccncc1 (stereo not drawn)	15%	-2%	1%	-5	1%	2%
COc1ccc(-n2cc(-c3ccc(Br)cc3)[nH]c2=S)cc1	1.8µM*	4%	-8%	-7	-14%	17%
O=C(CS(=O)c1ccc(C(F)(F)F)cc1[N+](=O)[O-])Oc1ccccc1 (stereo not drawn)	-15%	-7%	-84%	10	0%	?
CCOc1ccc(C(CC(=O)O)NC(=O)c2ccco2)cc1 (stereo not drawn)	-4%	19%	9%	1	23%	10%
O=C(NC(=S)Nc1ccc(Cl)cn1)c1cccs1	?	?	?	?	1µM*	?
Cc1ccc(S(=O)(=O)N2CCOCC2)cc1C(=O)NC1=NCCS1	.	3%	-16%	6	.	0%
O=C(CSc1ncccc1C(=O)Oc1ccccc1Cl)Nc1ccccc1Cl	.	.	11µM*	-10	.	.
O=C(Nc1ncnc2sc3c(c12)CCCCC3)c1ccccc1	11µM*	2%	-1%[1.84 µM]	-1	20µM*	3%
COCCNC(=O)c1ccc2c3n(nc2c1)-c1ccc(Cl)cc1CO3	-38%	6%	?	-20	-29%	?
COc1ccc(-c2nc3sc(CCNC(=O)c4cccc(C(F)(F)F)c4)c(C)n3n2)cc1	.	.	6.3µM*	.	.	.
CC(Oc1ccccc1)C(=O)N1CCc2ccccc2C1 (stereo not drawn)	-9%	24%	0%	2	-3%	3%
O=C(NC(=S)Nc1ccccn1)c1ccccc1	?	?	?	12	?	?
Cc1cc([N+](=O)[O-])nn1CCCC(=O)Nc1c(C)n(C)n(-c2ccccc2)c1=O	?	2%	-3%	5	1%	17%
CCOc1ccc(S(=O)(=O)N2CCN(C(=O)CN3C(=O)NC4(CCCC4)C3=O)CC2)cc1	.	-5%	-29%	-14	.	18%
Cc1ccc(S(=O)(=O)NNC(=O)c2sc3nc(C)cc(C)c3c2-n2cccc2)cc1	-23%	1%	0%	-6	-2%	2%
CC(C)(C)c1cc(NC(=O)CSc2nnc(N)s2)n(-c2ccccc2)n1	?	-9%	-16%	2	-4%	-16%
Cc1ccc(N/C=C/C(=O)c2cccs2)cc1	?	-7%	?	-25	8.9µM*	?
COc1cccc(C(=O)Nn2c(-c3cccs3)nc3ccccc3c2=O)c1OC	?	-10%	-41%	2	-3%	?
CCCCCC(=O)Nc1cccc(C2=NOC3(C2)C[C@H](C(N)=O)N(C(=O)COc2ccc(Cl)cc2)C3)c1 (stereo partly drawn)	?	-4%	-29%	?	-20%	7.3µM*
O=C(C1CC1)N1N=C(c2ccccc2)CC1(O)C(F)(F)C(F)(F)F (stereo not drawn)	11µM*	5%	6%	13	?	?
N#Cc1nccc2ccc(OCc3ccc(Br)cc3)cc12	.	.	-52%	.	.	.
SMILES	RORg inh	p53 reactivation	BRCA1 expr up	Giardia killer	VP16 counter	ELG1 DNA repair
O=C(NC(=O)c1ccc(F)cc1F)Nc1ccc(Cl)cc1	12%	5%	2.8µM*	-14	7%	?
CC(NCc1cccc(OCc2ccccc2)c1)C(O)c1ccccc1 (stereo not drawn)	?	17%	-49%	11	-7%	-11%
COc1ccc(C2N3CC4(C)CN2CC(C)(C3)C4)cc1OC (stereo not drawn)	12%	-2%	0%	5	6%	2%
Cc1cc(C)c(OCCCCCn2ccnc2)c(C)c1	11µM*	7%	-29%	30	14µM*	-7%
CC1(C)Cc2cccc(OCC(=O)N3CCN(S(=O)(=O)c4ccccc4F)CC3)c2O1	39%	1%	0%	28	-5%	6%
COc1ccc2[nH]c3c(c2c1)CCN1C(=O)C(CC(=O)NCCc2ccccn2)C[C@H](C(=O)N(C(C)C)C(C)C)[C@@]31C (stereo partly drawn)	.	4%	-8%	6	.	13%
CCOc1ccc(S(=O)(=O)NC(C)C(=O)NC2CCCC2)cc1 (stereo not drawn)	5%	5%	-2%	21	5%	-23%
CC(/C=C/c1ccccc1F)=N\NC(=O)c1cccc(F)c1	0.89µM*	16%	-31%	-4	5µM*	?
O=C(c1ccccc1)N1CCC(c2nc(-c3ccc(S(=O)(=O)NCC4CCCO4)cc3)no2)CC1 (stereo not drawn)	-43%	-2%	-62%	-6	8.9µM*	?
Cc1ccc(NC(=O)Cn2cncc2-c2ccc([N+](=O)[O-])cc2)cc1C	-10%	2%	-14%	0	0%	13%
O=C(N/N=C/c1ccccc1O)C(=O)Nc1ccccn1	1.4µM*	9%	3%	-24	10µM*	-4%
Brc1ccc2ncnc(NCc3ccco3)c2c1	-32%	18%	-56%	2	?	8.2µM*
COc1ccc(-c2nc3sc(CCNC(=O)c4ccccc4C)c(C)n3n2)cc1	.	.	29%	.	.	.
Cc1cc(-c2ccccc2)n(-c2cc(N/N=C/c3ccccc3O)ncn2)n1	11µM*	23%	-87%	-14	5.6µM*	?
CC(C)c1ccc(/C=C/C(=O)Nc2ccc(CN3CCOCC3)cc2)cc1	?	2%	-100%	-3	?	9.2µM*
COc1ccccc1NS(=O)(=O)c1ccc(C)c(C(=O)NC2=NCCS2)c1	.	7%	-54%	?	.	-1%

Screens from PubChem.
